Compounds with a hit are over-represented: about 2.8% of the library has one in this group of screens.
PGE2 EP2 inh = human EP2 receptor antagonists, primary screen, TR-FRET cAMP, C6 glioma cells; Prostaglandin E2 receptor EP2 subtype (Homo sapiens), P43116; C6 glioma cells expressing human EP2; cells stimulated with saturating PGE2; inhibition, % at 25 µM; hit rate 0.52% among 260,000; AID 1422, 2008;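 active = percent inhibition above 40 after rounding to a whole number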;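 also: rat C6 glioma host cells with rolipram phosphodiesterase inhibitor present; the protocol text gives 20 µM as final concentration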
Wee1 degr inh = Wee1 degradation inhibitors, primary screen, cell-based, HeLa, Wee1K328M-luciferase, luminescence. reporter increase, % at 5 µM. HeLa Luc-Wee1K328M stability; 100% = proteasome inhibitor MG132 effect. hit rate 1.2% among 220,000. Wee1-like protein kinase (Homo sapiens), P30291;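 active = activation above the mean of all tested compounds plus 3 SD, set per screening run, cut at about 8.8% in these data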;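 also: cells exposed to compound for 20 h before luminescence read; 0% = DMSO alone and 100% = MG132 at 30 µM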
Target sequence (P30291 whole entry K328M): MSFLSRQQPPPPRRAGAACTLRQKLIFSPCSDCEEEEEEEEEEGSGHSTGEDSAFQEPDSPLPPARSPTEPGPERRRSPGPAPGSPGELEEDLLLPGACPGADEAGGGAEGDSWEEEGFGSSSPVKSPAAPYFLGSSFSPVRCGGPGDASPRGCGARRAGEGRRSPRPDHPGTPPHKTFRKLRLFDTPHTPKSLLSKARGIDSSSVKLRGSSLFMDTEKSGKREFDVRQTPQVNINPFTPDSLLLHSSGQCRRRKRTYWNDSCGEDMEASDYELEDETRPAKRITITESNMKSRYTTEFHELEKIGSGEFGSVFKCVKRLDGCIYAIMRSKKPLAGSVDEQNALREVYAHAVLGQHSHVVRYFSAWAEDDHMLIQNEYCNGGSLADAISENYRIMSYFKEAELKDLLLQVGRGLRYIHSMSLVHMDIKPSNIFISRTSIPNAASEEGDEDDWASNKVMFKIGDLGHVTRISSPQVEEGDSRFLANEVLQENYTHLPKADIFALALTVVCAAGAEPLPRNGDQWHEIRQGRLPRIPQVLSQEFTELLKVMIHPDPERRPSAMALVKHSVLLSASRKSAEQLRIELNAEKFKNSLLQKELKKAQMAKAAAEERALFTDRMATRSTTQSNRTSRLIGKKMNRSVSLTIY
HSV replic up = enhancers of HSV replication in host cells, fold increase, host cell viability; maximum fold increase; hit rate 0.005% among 220,000; HSV replication augmentation in cells; AID 1956, 2009; in the data active = maximum fold increase above about 1.5; tested in PC3 cells
NCF1 inh = p47phox/p22phox peptide binding inhibitors, primary screen, biochemical, uHTS, NADPH oxidase regulatory subunit | AID 1274, 2008 | fluorescence polarization, 2 h | Neutrophil cytosol factor 1 (Homo sapiens), P14598 | inhibition, % at 24.7 µM | hit rate 0.53% among 220,000;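 active = inhibition above about 30%, limit read from the data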;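 also: 0% = p47phox with labelled peptide and 100% = labelled peptide alone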
EP2 mod = EP2 receptor modulators, cAMP readout, primary screen, cell-based, HTRF cAMP, PGE2 stimulation | induction, % at 25 µM | Prostaglandin E2 receptor EP2 subtype (Homo sapiens), P43116 | hit rate 0.83% among 260,000 | EP2-expressing cells, cAMP HTRF FRET, PGE2 co-stimulation | AID 940, 2007;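 active = compounds whose cAMP rise, as percent of the full-agonist control response, exceeds 60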;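 also: rat C6 glioma line stably carrying human EP2 under a CMV promoter; the protocol text gives 20 µM as final concentration; 100% = response of wells given 1 µM PGE2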
Furin inhibitor = human furin inhibitors, primary screen, biochemical, fluorescence intensity; P09958; purified furin, fluorogenic substrate cleavage; inhibition, % at 20 µM or 30 µM; hit rate 0.061% among 220,000; AID 463115, 2010; in the data active = inhibition above about 25%
Wee1 degr conf = Wee1 degradation inhibitors, confirmation, cell-based, HeLa, Wee1K328M-luciferase, luminescence, triplicate; hit rate 4% among 1,100; HeLa Luc-Wee1K328M degradation; vehicle 0%, proteasome-blocked wells 100%; activation, % at 5 µM; AID 1410, 2008; shares compounds with Wee1 degr inh; in the data active = activation above about 8.9%
* marks the source's active call; other numbers are inactive results; i = inactive; · = not tested or not shown.

SMILES | PGE2 EP2 inh | Wee1 degr inh | HSV replic up | NCF1 inh | EP2 mod | Furin inhibitor | Wee1 degr conf
Cc1ccc(-c2nc(NC(=O)c3nn(C)cc3[N+](=O)[O-])sc2C)cc1 | 22 | 0 | i | -6 | -60 | -11 | ·
CN(C1CCCCC1)S(=O)(=O)c1ccc(S(=O)(=O)N2CCCCC2)cc1 | 23 | · | · | · | -33 | · | ·
COc1cc(NC(C)=O)ccc1-c1cc2ccccc2oc1=O | 14 | 15* | i | 11 | -54 | -7 | 0
COc1cccc2cc(C(C)N(CCCN3CCOCC3)C(=S)Nc3ccc(C)c(C)c3)oc12 (centres undefined) | 7 | 33* | i | 3 | 24 | -25 | 0
COc1cc(NC(=O)Cn2ccsc2=N)cc(OC)c1 | 8 | 13* | i | 4 | -25 | -23 | -1
Cc1ccc(C)c(S(=O)(=O)Nc2nc(C)c(C(=O)Nc3ccccc3)s2)c1 | 10 | 14* | i | -23 | 14 | -14 | 2
Cc1cc(SCC(=O)Nc2ncc(Cl)cc2Cl)nc2ccccc12 | 11 | -2 | i | -11 | 46 | -18 | ·
CCc1nnc(NC(=O)c2c(O)c3cccc4c3n(c2=O)CC4)s1 | 8 | · | · | · | 11 | · | ·
O=C(N/N=C/c1ccco1)c1cc(=O)[nH]c2ccccc12 | 6 | 28* | i | -8 | -14 | -8 | 0
COc1ccccc1NC(=O)CNC(=O)c1ccc(F)cc1 | 10 | 11* | i | -10 | 8 | -9 | 1
CCC(C)(C)n1nnnc1C(c1cc2cc(C)cc(C)c2[nH]c1=O)N1CCCC1 (centres undefined) | 12 | -2 | i | -13 | 13 | 2 | ·
Cc1cc(OCc2nnc(SCC(=O)N3CCOCC3)o2)ccc1Cl | 7 | · | · | · | -63 | · | ·
COc1cccc(/C=N/NC(=O)c2cc3c(OC)c(OC)ccc3[nH]2)c1OC | 36 | 12* | i | -56 | -75 | -9 | 10*
N#Cc1cccc(NC(=O)CSc2nnc(-c3n[nH]c4ccccc34)o2)c1 | 7 | 22* | i | -6 | -65 | -37 | 3
c1ccc(/C(=N\Nc2nc3ccccc3s2)c2ccccn2)cc1 | 10 | · | · | · | -15 | · | ·
O=C(COc1ccc(CO)cc1Cl)Nc1ccc(F)cc1 | 5 | 16* | i | -10 | -12 | -9 | -5
CCOc1ccc(NC(=S)Nc2ccc(OCc3ccccc3)cc2)cc1 | 6 | 16* | i | -1 | -11 | -3 | 1
CCOC(=O)c1cccc2c1-c1ccccc1/C2=N/O | 19 | -2 | · | -6 | 46 | -15 | ·
NS(=O)(=O)c1ccc(N/N=C/c2cn(-c3ccccc3)nc2-c2cccs2)c([N+](=O)[O-])c1 | 13 | 4 | i | 9 | 1 | -18 | ·
Cc1cccc(C(=O)NCC(=O)OCC(=O)N2CCc3ccccc32)c1 | 1 | 13* | i | -5 | 5 | 0 | 0
O=C(NCCCN1CCOCC1)C(=O)N/N=C/c1ccccc1Cl | 9 | 1 | i | -17 | -25 | -17 | ·
COc1ccc(-n2cc(-c3ccccc3)c3c(N4CCOCC4)ncnc32)cc1 | 7 | -3 | i | 1 | 9 | -25 | ·
CCCCNC(=O)NC12CC3CC(CC(C3)C1)C2 | 13 | 22* | i | 2 | -15 | -23 | 3
CCC(=O)Oc1ccc(C(=O)Nc2ccc([N+](=O)[O-])cc2)cc1 | 11 | 12* | i | -2 | -27 | -17 | 3
Cc1ccc2nsnc2c1S(=O)(=O)Cl | 18 | · | · | · | 0 | · | ·
SMILES | PGE2 EP2 inh | Wee1 degr inh | HSV replic up | NCF1 inh | EP2 mod | Furin inhibitor | Wee1 degr conf
CCCOc1ccc(C(C)=O)cc1CN1CCOCC1 | 4 | 12* | i | 3 | 15 | -15 | -1
Cc1sc2ncnc(NCCCCCC(=O)O)c2c1C | 6 | · | · | · | 1 | · | ·
CCOC(=O)c1ccc(NC(=O)Nc2ccc3c(c2)OCCO3)cc1 | 6 | -3 | i | -27 | -16 | -6 | ·
CC1CCN(C(=O)CN(c2ccc(Cl)cc2)S(C)(=O)=O)CC1 | 3 | · | · | · | -34 | · | ·
CCC(C)C(=O)OC1[C@@H]2CC3=C4CC(=O)O[C@@H](c5ccoc5)[C@]4(C)CCC3C(C)(C2=O)[C@@H](CC(=O)OC)C1(C)C (some centres undefined) | 14 | · | · | · | 36 | · | ·
COc1cc(C)c(N)cc1C(C)C | 12 | 19* | i | -9 | -15 | -38 | -1
O=C(CC1C(=O)N(c2ccccc2)C(=S)N1c1ccccc1)c1ccc(Br)cc1 (centres undefined) | 4 | 67* | i | -27 | 16 | -1 | 1
O=S(=O)(C/C(=C/CO)S(=O)(=O)c1ccccc1)c1ccccc1 | 4 | 13* | i | -36 | -25 | -12 | 8.8*
CCn1c(-c2csc3c2CCCC3)n[nH]c1=S | 4 | 3 | i | -5 | 6 | -12 | ·
CCc1nn(CC(=O)N(C(C)C)C(C)C)c(=O)c2cc3occc3n12 | 6 | · | · | · | -33 | · | ·
COc1ccc(NC(=O)CSc2ccccn2)cc1 | 5 | -1 | i | 11 | -22 | -14 | ·
Cc1ccc(F)c(NC(=O)c2ccc(Cn3cc(Cl)cn3)cc2)c1 | 13 | 12* | i | 10 | -27 | -20 | 1
Cn1cc(Br)c(C(=O)NC2C3CC4CC(C3)CC2C4)n1 (centres undefined) | 10 | 12* | i | -16 | 37 | -15 | 0
O=C(O)Cc1ccccc1C(=O)O | 0 | -3 | i | -6 | 5 | -21 | ·
CCOC(=O)c1ccccc1NC(=O)CN(c1ccccc1OCC)S(C)(=O)=O | 10 | 1 | i | -4 | 19 | -26 | ·
O=C(N/N=C/c1ccc(-c2cccc([N+](=O)[O-])c2)o1)c1ccccc1O | 6 | 5 | i | 19 | -70 | -3 | ·
COc1cccc(C2(O)CCN(CCNC(=O)Cc3cccc(C)c3)CC2)c1 | 3 | · | · | · | -4 | · | ·
O=C(Cn1cnc2ccccc2c1=O)OCC(=O)c1ccc2c(c1)OCCO2 | 7 | 11* | i | -13 | -1 | -26 | 1
O=C(CN1N=C(c2ccc(Cl)cc2)CCC1=O)NCc1cccs1 | 8 | 12* | i | -6 | -70 | -26 | -2
Cn1c2c(c(=O)n(C)c1=O)C(CC(=O)Nc1ccc(F)cc1)C(=O)N2 (centres undefined) | 7 | 11* | i | -9 | 23 | -27 | 0
CC(C)NC(=S)N=Nc1c(O)[nH]c2ccc(C(C)C)cc12 | 6 | 15* | i | -2 | 5 | 0 | 0
CCc1nnc(NS(=O)(=O)c2ccc(NC(=S)NC(=O)c3ccccc3)cc2)s1 | 21 | 5 | i | -6 | -114 | -16 | ·
CCOC(=O)c1c(NC(=O)Cn2c(C)nc3ccccc32)sc2c1CCC2 | 12 | 1 | i | -24 | 43 | -18 | ·
O=C(CCc1n[nH]c(=O)[nH]c1=O)Nc1cccc([N+](=O)[O-])c1 | 10 | 13* | i | 7 | 11 | -2 | -2
Cn1c(=O)c2c(ncn2CCCc2ccccc2)n(C)c1=O | 4 | 12* | i | -13 | 0 | -8 | 2

From PubChem BioAssay
